# Measured values published in PubChem BioAssay (Tox21).
# Values joined by “and” are separate entries in the source; they are usually repeats but may differ in a detail not shown here. Equal entries are not always repeated. Results filed as inconclusive are left out. Entries that show only a call come without a potency. A structure can be active in one record and inactive in another. Active and inactive are the calls of the source. Calls come from the whole dose curve.
# Test: p53 small molecule agonists, cell-based qHTS assay with rat liver microsomes: qHTS cell viability counter screen (AID 1963580); note: nearly all actives have a fitted effect of over 45% in size
# Conditions: p53RE-bla HCT-116 + rat microsomes, ATP viability, 16 h; series mostly up to 66 µM
# Excerpt: National Center for Advancing Translational Sciences [NCATS]
# Division of Preclinical Innovation [DPI]
# U.S. Environmental Protection Agency [EPA]
# National Institutes of Environmental Health Sciences [NIEHS]
# National Toxicology Program [NTP]
# U.S. Food and Drug Administration [FDA]
# p53, a tumor suppressor protein, is activated following cellular insult, including DNA damage and other cellular stresses. The activation of p53 regulates cell fate by inducing DNA repair, cell cycle arrest, apoptosis, or cellular senescence. The activation of p53, therefore, is a good indicator of DNA damage and other cellular stresses. The CellSensor p53RE-bla HCT-116 cell line contains a stably integrated beta-lactamase reporter gene under control of the p53 response elements. The activation of the reporter gene under culture conditions can be detected by fluorescence intensity. This cell line was used to screen the Tox21 10K compound library in the condition of presence of rat liver microsomes and to identify agonists that activate the p53 signaling pathway after in vitro metabolic activation (Ooka et al., Archive of Toxicology 96:1975-1987, 2022). The cytotoxicity of the Tox21 compound library against the p53 RE-bla HCT-116 cell line was tested in parallel by measuring the intra cellular ATP content in the same wells.
# Tox21 Assay Protocol Summary:
# The p53RE-bla cells were dispensed at 4,000cells/3ul/well in 1536-well black-clear bottom plates. After the assay plates were incubated at 37 C, 5% CO2 incubator for 5 hours, 23 nL of compounds dissolved in DMSO, positive controls or DMSO only was transferred to the assay plate. Following compound addition, 3 uL of rat liver microsomes (Molecular Toxicology, Boone, NC) at final concentration of 0.5 mg/mL and 1uL of B-Nicotinamide adenine dinucleotide 2'-phosphate (NADPH) at final concentration of 0.5 mg/mL were transferred to the assay plate. The plates were incubated at 37 C for 16 hours. 1 uL of LiveBLAzer detection mixture was added to each well and the plates were incubated at room temperature in the dark for 2 h. Fluorescence intensity at 460 and 530 nm emission and 405 nm excitation were measured by an Envision plate reader. For cell viability readout that measures cytotoxicity, 4 ul/well of CellTiter-Glo reagent was added into the assay plates using a Flying Reagent Dispenser. After 30 min incubation at room temperature, the luminescence intensity in the plates was measured using a ViewLux plate reader.
# Potency is the fitted concentration of half-maximal effect.
row,SMILES,Potency
1,C/C=C/c1ccc(OC)cc1,inactive
2,O=C(O)c1cn(-c2ccc(F)cc2)c2cc(N3CCNCC3)c(F)cc2c1=O,inactive
3,c1ccc2cc3ccccc3cc2c1,inactive
4,CCCCCC(=O)O,inactive
5,CCCN(CCC)S(=O)(=O)c1ccc(C(=O)O)cc1,inactive
6,CCN1CCCC1=O,inactive
7,CC1=CC[C@H]2C[C@@H]1C2(C)C,inactive
8,O=C(O)c1ccc(S(=O)(=O)N(Cl)Cl)cc1,inactive
9,NC(=O)N/N=C/c1ccc([N+](=O)[O-])o1,inactive
10,NC(=O)NC(N)=O,inactive
11,O=c1c(-c2ccc(O)cc2)coc2cc(O)cc(O)c12,16 µM (active)
12,Cc1occc(=O)c1O,inactive
13,CC(=O)O[C@]1(C(C)=O)CC[C@H]2[C@@H]3C[C@H](C)C4=CC(=O)CC[C@]4(C)[C@H]3CC[C@@]21C,inactive
14,O=C=NCCCCCCN=C=O,inactive
15,O=C1CCCCCCCCCCC1,inactive
16,NC(=O)NC1NC(=O)NC1=O (stereo not given),inactive
17,COC(=O)CCCC(=O)OC,inactive
18,Brc1nc2ccccc2s1,inactive
19,CC/C(=C(\c1ccccc1)c1ccc(OCCN(C)C)cc1)c1ccccc1,1.83 µM (active) and 28.8 µM (active) and inactive
20,Cc1ccc(S(=O)(=O)N=C=O)cc1,inactive

row,SMILES,Potency
1,C/C=C/c1ccc(O)c(OC)c1,inactive
2,CC(=O)Nc1ccccc1,inactive
3,CCCCNC(=O)NS(=O)(=O)c1ccc(N)cc1,inactive
4,c1ccc2[nH]ccc2c1,inactive
5,CCCC(C)=O,inactive
6,COCCOCCOC,inactive
7,CNC[C@H](O)c1cccc(O)c1,inactive
8,NC(N)=NC(N)=NCCc1ccccc1,inactive
9,O=C(O)c1ccccc1Nc1cccc(C(F)(F)F)c1,inactive
10,CC1=CC(=O)CC(C)(C)C1,16.7 µM (active) and inactive
11,CCCCCCCC=O,inactive
12,Cc1cc(C)c(O)c(C)c1,inactive
13,O=C(O)c1ccccc1C(=O)O,inactive
14,c1ccc2cc(Nc3ccc(Nc4ccc5ccccc5c4)cc3)ccc2c1,inactive
15,CCCCCCCCCCCCCCCCO,inactive
16,NS(=O)(=O)c1cc2c(cc1Cl)NCNS2(=O)=O,inactive
17,Cc1nnc(NS(=O)(=O)c2ccc(N)cc2)s1,inactive
18,C=C(C)C1CC=C(C)CC1 (stereo not given),inactive
19,COCN(COC)c1nc(N(COC)COC)nc(N(COC)COC)n1,inactive
20,CC(=O)Nc1ccc(CC(=O)O)cc1,inactive
